The results in this text go back to PubChem BioAssay AID602144 (Vanderbilt Specialized Chemistry Center, 2011).

As usually defined, the remaining activity is the signal under treatment as a percentage of the control signal.

Unmarked numbers belong to inactive results. Activity calls are given as the source filed them. Rule as the data show it: active = remaining activity below about 50%; inactive = the rest.

In this assay the target is Phospholipase D1 (Homo sapiens) (UniProt Q13393). Description: PLD1 inhibitors in cells, Calu-1 cells, single concentration (AID 602144).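 Also: tested at 200 nM.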 The following applies: cellular PLD1 activity, stronger effect = lower value.
Phospholipase D1 (Homo sapiens), sequence (Q13393 whole entry, looked up): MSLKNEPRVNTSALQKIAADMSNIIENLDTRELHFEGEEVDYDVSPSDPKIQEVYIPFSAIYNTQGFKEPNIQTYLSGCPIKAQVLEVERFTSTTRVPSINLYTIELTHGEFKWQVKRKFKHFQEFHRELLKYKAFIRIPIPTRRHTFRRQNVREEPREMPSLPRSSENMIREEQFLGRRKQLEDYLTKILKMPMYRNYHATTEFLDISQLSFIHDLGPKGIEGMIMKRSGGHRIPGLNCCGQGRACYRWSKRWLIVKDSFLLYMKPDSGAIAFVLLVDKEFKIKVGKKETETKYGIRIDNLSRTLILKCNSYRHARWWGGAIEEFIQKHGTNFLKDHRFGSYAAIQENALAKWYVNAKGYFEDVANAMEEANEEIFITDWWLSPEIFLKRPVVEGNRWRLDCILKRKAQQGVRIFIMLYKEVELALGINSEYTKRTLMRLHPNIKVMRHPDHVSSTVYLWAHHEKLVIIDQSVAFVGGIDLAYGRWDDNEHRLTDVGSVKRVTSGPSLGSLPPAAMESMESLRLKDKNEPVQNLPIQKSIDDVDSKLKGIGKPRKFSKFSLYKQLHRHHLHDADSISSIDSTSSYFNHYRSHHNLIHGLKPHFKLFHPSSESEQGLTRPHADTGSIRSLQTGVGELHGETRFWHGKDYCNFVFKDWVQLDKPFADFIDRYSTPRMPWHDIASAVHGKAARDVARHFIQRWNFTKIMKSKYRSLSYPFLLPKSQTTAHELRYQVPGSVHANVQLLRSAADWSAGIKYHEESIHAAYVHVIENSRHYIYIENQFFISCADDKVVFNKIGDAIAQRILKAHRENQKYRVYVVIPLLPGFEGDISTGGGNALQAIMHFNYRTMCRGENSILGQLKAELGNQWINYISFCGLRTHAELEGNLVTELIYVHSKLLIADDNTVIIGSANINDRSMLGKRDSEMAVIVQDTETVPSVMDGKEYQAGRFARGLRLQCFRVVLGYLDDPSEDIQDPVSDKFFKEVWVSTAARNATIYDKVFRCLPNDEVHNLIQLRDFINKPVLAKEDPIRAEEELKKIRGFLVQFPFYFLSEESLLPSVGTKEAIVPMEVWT
Phospholipase D1 (Homo sapiens), sequence (Q13393 whole entry, looked up): as above
As to `COc1cccc(C(=O)NCCN2CCC(n3c(=O)[nH]c4ccccc43)CC2)n1`, the remaining activity is 39.7% (active).
As to `O=C1c2ccccc2C(=O)N1CCCN1CCC(n2c(=O)[nH]c3cc(Cl)ccc32)CC1`, the remaining activity is 67.5%.
With `Cc1ccc(C(=O)NCCN2CCN(c3ccccn3)CC2)cc1`, the remaining activity is 111%.
With `CN1CCC2(CCN(CCNC(=O)c3ccc4ccccc4c3)CC2)C1=O`, the remaining activity is 120%.
In the case of `O=C(NCCN1CCC(n2c(=O)[nH]c3ccccc32)CC1)C1CCc2ccccc2C1` (stereo not given) it was 77.8%; in that of `C[C@@H](CN1CCC(n2c(=O)[nH]c3ccccc32)CC1)NC(=O)c1ccc[nH]1`, 48.2% (active); in that of `Cn1c(C2CCN(CCN)CC2)nc2ccccc21` (tested in a mixture with another compound), 75%.
For the compound `C[C@H](CN1CCC(n2c(=O)[nH]c3cc(Cl)ccc32)CC1)NC(=O)c1cc2ccccc2[nH]1`, the remaining activity is 0.888% (active).
The same measure for `O=C(N[C@@H](Cc1ccccc1)CN1CCC(n2c(=O)[nH]c3ccccc32)CC1)c1ccc(F)c(F)c1`: 90.2%; for `C[C@@H](CN1CCC(n2c(=O)[nH]c3ccccc32)CC1)NC(=O)CCc1ccc(F)cc1`: 53.9%; for `O=C(NCCN1CCC(n2c(=O)[nH]c3ccccc32)CC1)c1cscn1`: 16.7% (active).
In the case of `O=c1[nH]c2ccccc2n1C1CCN(CCNS(=O)(=O)c2ccc(Cl)cc2)CC1`, the remaining activity was 137%.
In the case of `Cc1ccccc1NC(=S)NCCN1CCC(n2c(=O)[nH]c3ccccc32)CC1` it was 173%; in that of `C[C@H](CN1CCC2(CC1)CNc1ccccc12)NC(=O)c1ccc2ccccc2c1`, 34.6% (active); in that of `O=C1c2ccccc2C(=O)N1CCCNc1cccc(F)c1`, 166%.
Take `O=C(NCCN1CCC(n2c(=O)[nH]c3ccccc32)CC1)c1cc([N+](=O)[O-])cc([N+](=O)[O-])c1`: the remaining activity is 50% (active).
The same measure for `O=C(NCCN1CCC(c2nc3ccccc3[nH]2)CC1)c1cnc2ccccc2c1`: 123%; for `C[C@@H](CN1CCC(n2c(=O)[nH]c3cc(Br)ccc32)CC1)NC(=O)c1ccc(F)cc1`: 16.1% (active); for `CS(=O)(=O)N1CC2(CCN(CCNC(=O)c3cnc4ccccc4c3)CC2)c2ccccc21`: 99.4%.
In the case of `O=C(NCCN1CCN(c2ccncc2)CC1)c1cc2cc(F)ccc2[nH]1`, the remaining activity is 162%.
For `C[C@@H](CN1CCC(n2c(=O)[nH]c3ccccc32)CC1)NC(=O)CSc1ccccc1`, the remaining activity was 48.1% (active).
For the compound `C[C@@H](CN1CC=C(n2c(=O)[nH]c3ccccc32)CC1)NC(=O)[C@H]1C[C@@H]1c1ccccc1`, the remaining activity was 15.7% (active).
On to `O=C(NCCN1CCC(n2c(=O)[nH]c3ccccc32)CC1)c1ccc2c(ccc3ccc4ccccc4c32)c1`, for which the remaining activity is 74.8%.
The same measure for `O=C1c2ccccc2C(=O)N1CCCNCc1ccccn1`: 175%; for `O=C1c2ccccc2C(=O)N1CCCN1CCC(n2c(=O)[nH]c3ccccc32)CC1`: 76.2%; for `COc1cccc(N2CCN(CCNC(=O)c3ccc4ccccc4c3)CC2)c1`: 77.7%.
The same measure for `O=C(NCCN1CCN(c2ccncc2)CC1)c1cc2ccccc2s1`: 147%; for `CC(C(=O)NCCN1CCC(n2c(=O)[nH]c3ccccc32)CC1)(c1ccccc1)c1ccccc1`: 104%.
Regarding `CN(CCN1CCC(n2c(=O)[nH]c3ccccc32)CC1)C(=O)c1ccc2ccccc2c1`, the remaining activity is 75.5%.
Consider `C[C@H](CN1CCC2(CC1)CNCc1ccccc12)NC(=O)c1ccc2ccccc2c1`, for which the remaining activity was 126%.
Turning to `C[C@@H](CN1CCC(n2c(=O)[nH]c3cc(-c4ccc(F)c(F)c4)ccc32)CC1)NC(=O)[C@H]1C[C@@H]1c1ccccc1`, the remaining activity is 59%.
`O=c1[nH]c2ccccc2n1C1CCN(CCNS(=O)(=O)c2ccccc2C(F)(F)F)CC1`: the remaining activity was 94.8%.
Consider `CS(=O)(=O)N1CC2(CCN(CCNC(=O)c3ccc4ccccc4c3)CC2)c2ccccc21`, for which the remaining activity is 136%.
For the compound `Cc1cccc(NC(=O)NCCN2CCC(n3c(=O)[nH]c4ccccc43)CC2)c1`, the remaining activity was 67.6%.
On to `Cn1c(=O)n(C2CCN(CCNC(=O)[C@H]3C[C@@H]3c3ccccc3)CC2)c2ccccc21`, for which the remaining activity is 76.2%.
Turning to `COc1ccc(S(=O)(=O)NCCN2CCC(n3c(=O)[nH]c4ccccc43)CC2)cc1OC`, the remaining activity was 115%.
`CC(=O)c1cccc(NC(=O)NCCN2CCC(n3c(=O)[nH]c4ccccc43)CC2)c1`: the remaining activity was 137%.
Regarding `O=C(C1C[C@@H]1c1ccccc1)N1CCC2(CC1)C(=O)NCN2c1ccccc1` (stereo not given in full), the remaining activity is 86%.
As for `O=C(NCCN1CCC(n2c(=O)[nH]c3ccccc32)CC1)c1ccc2cccc3c2c1CC3`, the remaining activity was 93.4%.
Regarding `C[C@@H](CN1CCC2(CC1)CCN(C)C2=O)NC(=O)c1ccc2ccccc2c1`, the remaining activity is 122%.
